# Values joined by “and” are separate entries in the source; they are usually repeats but may differ in a detail not shown here. Equal entries are not always repeated. Results filed as inconclusive are left out. A structure can be active in one record and inactive in another. Active and inactive are the calls of the source. The calls were made as follows, unless noted: active = hit-call score of the fitted dose curve at least 0.9, where 1 is the maximum; inconclusive = response in the unintended direction; inactive = score below 0.9.
# Legend:
# [1] = test system: Thyroperoxidase (TPO), gene 54314; assay: CCTE_Simmons_AUR_rTPO: CCTE's Amplex UltraRed Assay for Thyroperoxidase (TPO) Inhibition, Simmons Lab (AID 2283662);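 as to AC50: potency for loss of signal meaning inhibition of peroxidase activity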
# In short: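 Endpoint is decreased Amplex UltraRed fluorescence after a 30-min, 37C reaction of rat thyroid microsomes with 300 uM H2O2. Eight test concentrations (5 nM–87.5 uM final) in 0.5% DMSO, three biological replicates each.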
# [2] = CCTE_Simmons_CellTiterGLO_HEK293T: Viability Assessment in CCTE's Assays for Thyroperoxidase (TPO) Inhibition, Simmons Lab (AID 2283665);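 as to AC50: cells exposed to compound for 24 h before readout; actives reduce ATP signal below DMSO vehicle meaning cytotoxicity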
# In short: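 HEK293T, 10 000 cells/well, DMEM + 1% FBS; 8-pt titration 5 nM–87.5 uM [final], 0.5% DMSO; 24 hr, 37C, 5% CO2; CellTiter-Glo luminescence; n=3 biological replicates.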
# [3] = target: Luciferin 4-monooxygenase (Photinus pyralis) (UniProt P08659); assay: CCTE_Simmons_QuantiLum_inhib_2: CCTE's Firefly Luciferase Inhibition Assay, Simmons Lab (AID 2283767);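 as to AC50: potency for inhibitors that lower luciferase luminescence relative to DMSO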
# Luciferin 4-monooxygenase (Photinus pyralis), sequence (P08659 whole entry, looked up): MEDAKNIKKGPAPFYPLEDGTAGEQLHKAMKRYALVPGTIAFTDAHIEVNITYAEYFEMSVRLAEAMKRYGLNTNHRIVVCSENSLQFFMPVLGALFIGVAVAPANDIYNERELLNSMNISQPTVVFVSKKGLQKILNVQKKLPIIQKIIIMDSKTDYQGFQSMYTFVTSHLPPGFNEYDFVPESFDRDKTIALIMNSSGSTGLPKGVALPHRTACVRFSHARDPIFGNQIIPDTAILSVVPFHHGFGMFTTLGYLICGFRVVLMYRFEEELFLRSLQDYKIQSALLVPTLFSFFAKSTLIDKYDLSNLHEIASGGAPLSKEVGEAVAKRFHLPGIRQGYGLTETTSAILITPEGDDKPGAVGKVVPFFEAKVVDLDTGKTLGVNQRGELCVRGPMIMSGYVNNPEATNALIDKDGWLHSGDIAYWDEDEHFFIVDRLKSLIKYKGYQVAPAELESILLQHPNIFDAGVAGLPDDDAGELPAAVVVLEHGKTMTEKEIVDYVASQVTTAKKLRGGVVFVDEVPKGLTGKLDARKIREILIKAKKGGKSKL
# In short: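 Luminescence loss relative to DMSO vehicle defines inhibition; detection reagent containing 150 uM D-luciferin and 147 uM dATP (final, pH 7.8) is injected immediately before each read. Enzyme is preincubated with an 8-point titration (5 nM–87.5 uM final) for 30 min at 37C.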
# [4] = Tanguay_ZF_120hpf_CFIN_legacy: (Legacy) Oregon State University Tanguay Lab 120 Hour Post-fertilization zebrafish Assay for Caudal Fin Malformation (AID 2283649)
# In short: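 Single dechorionated 5D wild-type embryos are dosed at 6 hpf (final DMSO 0.64%) and held statically at 28C. Caudal fin malformation is recorded as present or absent at 120 hpf under brightfield, excluding dead embryos.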
# [5] = Tanguay_ZF_120hpf_PIG_legacy: (Legacy) Oregon State University Tanguay Lab 120 Hour Post-fertilization zebrafish Assay for Pigmentation Malformation (AID 2283650)
# In short: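 Pronase dechorionation at 4 hpf; embryos plated at 6 hpf, one per well; static exposure, sealed and foil-covered, 28C, to 120 hpf; pigmentation read by brightfield, binary; DMSO 0.64% baseline, 5uM trimethyltin chloride positive control.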
# [6] = Tanguay_ZF_120hpf_CIRC_legacy: (Legacy) Oregon State University Tanguay Lab 120 Hour Post-fertilization zebrafish Assay for Circulatory Malformation (AID 2283651)
# In short: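 Read-out: presence or absence of circulatory malformation at 120 hpf, scored by brightfield microscopy, fitted in the gain-of-signal direction against DMSO baseline. Wild-type 5D larvae were exposed from 6 hpf after enzymatic chorion removal.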
# [7] = Tanguay_ZF_120hpf_SWIM_legacy: (Legacy) Oregon State University Tanguay Lab 120 Hour Post-fertilization zebrafish Assay for Swim Bladder Malformation (AID 2283654);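 also: swim bladder malformation in each larva scored yes or no under brightfield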
# In short: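 Embryos lacking chorions were exposed individually and statically to test chemical from 6 to 120 hpf at 28C, with 0.64% DMSO as vehicle. At 120 hpf, swim bladder malformation was recorded as present or absent by brightfield microscopy.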
# [8] = Tanguay_ZF_120hpf_TRUN_legacy: (Legacy) Oregon State University Tanguay Lab 120 Hour Post-fertilization zebrafish Assay for Truncated Body (AID 2283655)
# In short: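 Single dechorionated zebrafish embryos received test chemical from 6 hpf in 0.64% DMSO, kept at 28C. At 120 hpf, brightfield inspection noted any truncated body.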
# [9] = Tanguay_ZF_120hpf_NC_legacy: (Legacy) Oregon State University Tanguay Lab 120 Hour Post-fertilization zebrafish Assay for Notochord and Tail Malformation (AID 2283656)
# In short: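 Dechorionated Tropical 5D wild-type zebrafish embryos, one per well from 6 hpf, statically exposed to 120 hpf at 28C in 0.64% DMSO final. Notochord distortion scored present/absent by brightfield; dead embryos excluded.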
# [10] = Tanguay_ZF_120hpf_TR_legacy: (Legacy) Oregon State University Tanguay Lab 120 Hour Post-fertilization zebrafish Assay for Touch Response (AID 2283667)
# In short: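 5D WT embryos; static exposure to 120 hpf, 28C, sealed/dark; DMSO 0.64% v/v final. TR scored present/absent; dead embryos excluded. Pos ctrl 5uM trimethyltin chloride.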
# [11] = Tanguay_ZF_120hpf_ActivityScore_legacy: (Legacy) Oregon State University Tanguay Lab 120 Hour Post-fertilization zebrafish Assay Score for Activity (AID 2283742)
# In short: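 Embryos are staged, enzymatically dechorionated at 4 hpf, placed individually at 6 hpf, then held in test chemical (0.64% DMSO) at 28C until 120 hpf. Mortality and malformations are scored by brightfield, with non-mortality endpoints skipped for dead embryos.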
# [12] = CCTE_Padilla_ZF_144hpf_TERATOSCORE: (Legacy) CCTE's 144 Hour Post-fertilization zebrafish Assay Teratoscore, Padilla Lab (AID 2283679; active = hit-call score of the fitted dose curve at least 0.9, where 1 is the maximum; inactive = score below 0.9;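 also: zebrafish embryos with chorions exposed by immersion from 6-8 hpf to 5 dpf with daily renewal; teratogenicity score from eye scoring of death hatching and malformations at 144 hpf; higher score means more developmental defects relative to DMSO baseline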)
# In short: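 Larvae scored by eye at 144 hpf for death, hatching and malformations after a day in clean Hanks'. Before that, daily-renewed exposure at 80 uM (0.4% DMSO, 26C) from roughly 6-8 hpf through 5 dpf, 4 embryos per chemical.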
# [13] = CEETOX_H295R_MTT_cell_viability: Viability Assessment in the CeeTox HT-H295R MTT Assay (AID 2283718; active = hit-call score of the fitted dose curve at least 0.9, where 1 is the maximum; inactive = score below 0.9;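 as to AC50: curve fitted both ways so AC50 may mark viability loss or gain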)
# In short: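 MTT reduction (0.5 mg/ml, 4 h at 37 C; absorbance at 570 and 650 nm) gave viability as background-corrected percent change versus controls. H295R cells had 48 h forskolin (10 uM) prestimulation, then 48 h chemical exposure at 0.1% DMSO.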
# [14] = STM_H9_OrnCyssISnorm_ratio: Stemina devTOX quickPredict H9 human embryonic stem cell (hESC)-based Assay for Ornithine (ORN):Cystine (CYSS) Ratio (AID 2283714)
# In short: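 Steps: H9 hESCs in pluripotent state dosed 72h, medium plus compound renewed every 24h; conditioned medium from the final 24h deproteinized in 40% acetonitrile; ORN and CYSS quantified by UPLC-HRMS with C13 spike-ins; ratio relative to vehicle.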
# [15] = target: zebrafish Estrogen Receptor (ESR1), esr1 (gene 259252) (UniProt P57717); assay: ATG_zfER1_XSP1: Attagene TRANS-FACTORIAL Multi-Species (XSP1) HepG2 Assay for zebrafish Estrogen Receptor (ESR1) (AID 2283772)
# zebrafish Estrogen Receptor (ESR1), esr1 (gene 259252), sequence (P57717 whole entry, looked up, the tested form may be a part): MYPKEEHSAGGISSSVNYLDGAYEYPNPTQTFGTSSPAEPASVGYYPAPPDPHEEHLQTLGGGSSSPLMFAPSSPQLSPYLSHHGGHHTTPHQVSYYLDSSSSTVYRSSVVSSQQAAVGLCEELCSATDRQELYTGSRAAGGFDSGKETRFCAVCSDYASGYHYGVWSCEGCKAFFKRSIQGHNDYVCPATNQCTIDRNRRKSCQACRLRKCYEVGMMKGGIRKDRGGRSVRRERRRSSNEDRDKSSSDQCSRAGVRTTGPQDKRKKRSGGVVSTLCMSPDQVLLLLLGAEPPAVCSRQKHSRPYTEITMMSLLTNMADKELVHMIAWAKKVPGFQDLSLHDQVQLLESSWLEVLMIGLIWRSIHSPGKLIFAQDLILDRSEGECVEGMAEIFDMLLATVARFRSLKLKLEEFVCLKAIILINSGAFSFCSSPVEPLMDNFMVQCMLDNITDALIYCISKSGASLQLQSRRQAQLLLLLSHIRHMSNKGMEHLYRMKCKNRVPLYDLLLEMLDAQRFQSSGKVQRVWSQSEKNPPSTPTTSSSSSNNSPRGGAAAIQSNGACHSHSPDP
# In short: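 Reporter mRNA induction, gauged via RT-PCR/capillary electrophoresis fluorescence relative to DMSO controls, in HepG2 cells transiently carrying GAL4-UAS reporter units; 24 h dosing.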
# [16] = test system: frog Estrogen Receptor (ESR2), gene 100174814; assay: ATG_frER2_XSP1: Attagene TRANS-FACTORIAL Multi-Species (XSP1) HepG2 Assay for frog Estrogen Receptor (ESR2) (AID 2283774)
# In short: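 Transactivation of an exogenous receptor-Gal4 fusion is tracked in transfected HepG2 cells via induced reporter transcript levels. After 24 h treatment, RT-PCR with capillary electrophoresis quantifies signal gain over DMSO.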
smiles,measurement,setting,value
[O-]/[N+](=N\O)c1ccccc1,outcome,[1],inactive
same,outcome,[2],inactive
same,AC50,[3],31.7 µM (active)
CCCCCCCCCCCCS,AC50,[1],7.49 µM (active)
same,AC50,[2],83.5 µM (active)
same,outcome,[3],inactive
CCCCCCOc1ccc(O)cc1,AC50,[1],8.69 µM (active)
same,AC50,[2],66.1 µM (active)
same,AC50,[3],53.8 µM (active)
C=C(C)C(N)=O,outcome,[4],inactive
same,outcome,[5],inactive
same,outcome,[6],inactive
same,outcome,[7],inactive
same,outcome,[8],inactive
same,outcome,[9],inactive
same,outcome,[10],inactive
same,outcome,[11],inactive
Cc1cccc(O)c1,AC50,[1],19.6 µM (active)
same,outcome,[2],inactive
same,outcome,[3],inactive
COc1ccccc1O,AC50,[1],21.7 µM (active)
same,outcome,[2],inactive
same,outcome,[3],inactive
O=C(c1ccc(OCCN2CCCCC2)cc1)c1c(-c2ccc(O)cc2)sc2cc(O)ccc12,outcome,[4],inactive
same,outcome,[6],inactive
same,outcome,[8],inactive
same,outcome,[9],inactive
same,outcome,[1],inactive
same,AC50,[2],20 µM (active)
same,AC50,[12],86.8 µM (active)
same,outcome,[13],inactive
same,outcome,[11],inactive
same,outcome,[3],inactive
NC(N)=S,AC50,[1],19.1 µM (active) and 12.3 µM (active)
same,outcome,[2],inactive
same,AC50,[3],10.4 µM (active)
same,outcome,[3],inactive
CCCCC/C=C\C=C\C(=O)OCC,AC50,[1],38.6 µM (active)
same,AC50,[2],88.6 µM (active)
same,outcome,[3],inactive
O=C1OC2(c3ccc(O)cc3Oc3cc(O)ccc32)c2ccccc21,AC50,[1],10.2 µM (active)
same,outcome,[2],inactive
same,outcome,[3],inactive
O=c1cc(-c2ccc(O)cc2)oc2cc(O)cc(O)c12,AC50,[1],4.81 µM (active)
same,outcome,[2],inactive
same,AC50,[3],7.35 µM (active)
CC(=O)OC/C=C(C)/C=C/C=C(C)/C=C/C1=C(C)CCCC1(C)C,AC50,[1],50.9 µM (active)
same,outcome,[2],inactive
same,AC50,[14],78.1 µM (active)
same,AC50,[13],73.7 µM (active)
same,outcome,[3],inactive
C#C[C@]1(O)CC[C@H]2[C@@H]3CCc4cc(O)ccc4[C@H]3CC[C@@]21C,outcome,[4],inactive
same,outcome,[5],inactive
same,outcome,[6],inactive
same,outcome,[7],inactive
same,outcome,[8],inactive
same,outcome,[9],inactive
same,AC50,[1],9.38 µM (active)
same,AC50,[2],37.5 µM (active)
same,outcome,[10],inactive
same,AC50,[12],5.77 µM (active)
same,outcome,[13],inactive
same,outcome,[11],inactive
same,outcome,[3],inactive
same,AC50,[15],0.000281 µM (active)
same,AC50,[16],0.000273 µM (active)
CCCCCCCCOC(=O)c1ccc(O)cc1,AC50,[1],52.8 µM (active)
same,AC50,[2],24.4 µM (active)
same,outcome,[3],inactive
CN1CCc2cccc3c2[C@H]1Cc1ccc(O)c(O)c1-3,AC50,[1],0.522 µM (active)
same,AC50,[2],14.4 µM (active)
same,AC50,[3],12.5 µM (active)
CCc1cccc(O)c1,AC50,[1],16.6 µM (active)
same,outcome,[2],inactive
same,AC50,[3],55.2 µM (active)

# — PubChem BioAssay (EPA / NIEHS)
